Screening results: PubChem BioAssay, Sanford-Burnham Center for Chemical Genomics
A selection: hits, their analogues and other compounds. The true share with any hit is near 31%.
CYP2C9 act = human CYP2C9 activators, primary screen, biochemical, luminescence | actives 1.4% (n = 96,000) | recombinant CYP2C9, luciferin-H conversion; stronger effect = higher value; factor 1 = untreated enzyme, 0 = blocked | Cytochrome P450 2C9 (Homo sapiens), P11712 | activation factor at 5 µM;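 active = activation factor of 2 or more for CYP2C9 at a 5 µM dose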;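 also: 0 = sulfaphenazole-blocked wells and 1 = vehicle-only wells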
CYP2C19 act = human CYP2C19 activators, primary screen, biochemical, luminescence; Cytochrome P450 2C19 (Homo sapiens), P33261; recombinant CYP2C19, luciferin-H EGE luminescence; stronger effect = higher value; 0 = fully inhibited enzyme, 1 = untreated enzyme; activation factor at 5 µM; 96,000 tested, under 10 active; AID 1025, 2008;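 active = activation factor of at least 2 at 5 µM in the primary screen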;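 also: 0 = wells with 2.5 mM tranylcypromine and 1 = vehicle-only wells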
CYP2C19 inh = blockers of cytochrome P450 2C19 activity – biochemical, luminescence, ADME assay, primary screen | P33261 | CYP2C19 Supersomes, luciferin-H EGE luminescence, 30 min | inhibition, % at 5 µM | actives 21% (n = 96,000) | AID 778, 2007;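 active = CYP2C19 inhibition above a set limit at 5 µM in the primary screen, cut at about 50% in these data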;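 also: plate controls were negative control wells for no effect and 2.5 mM tranylcypromine positive control for full effect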
CYP2C9 inh = blockers of cytochrome P450 2C9 activity – biochemical, luminescence, ADME assay, primary screen. P11712. CYP2C9 Supersomes, luciferin-H conversion. inhibition, % at 5 µM. actives 20% (n = 96,000);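 active = blocking of liver enzyme CYP2C9 beyond about 50% at 5 µM, limit read from the data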
PLAP act = PLAP enzyme activators, biochemical, luminescence, HTS; purified PLAP enzyme, luminescent substrate read-out; stronger effect = higher value; actives 1.2% (n = 96,000); activation fold at 20 µM; in the data active = activation fold above about 2
Target sequence (P05187 whole entry, looked up): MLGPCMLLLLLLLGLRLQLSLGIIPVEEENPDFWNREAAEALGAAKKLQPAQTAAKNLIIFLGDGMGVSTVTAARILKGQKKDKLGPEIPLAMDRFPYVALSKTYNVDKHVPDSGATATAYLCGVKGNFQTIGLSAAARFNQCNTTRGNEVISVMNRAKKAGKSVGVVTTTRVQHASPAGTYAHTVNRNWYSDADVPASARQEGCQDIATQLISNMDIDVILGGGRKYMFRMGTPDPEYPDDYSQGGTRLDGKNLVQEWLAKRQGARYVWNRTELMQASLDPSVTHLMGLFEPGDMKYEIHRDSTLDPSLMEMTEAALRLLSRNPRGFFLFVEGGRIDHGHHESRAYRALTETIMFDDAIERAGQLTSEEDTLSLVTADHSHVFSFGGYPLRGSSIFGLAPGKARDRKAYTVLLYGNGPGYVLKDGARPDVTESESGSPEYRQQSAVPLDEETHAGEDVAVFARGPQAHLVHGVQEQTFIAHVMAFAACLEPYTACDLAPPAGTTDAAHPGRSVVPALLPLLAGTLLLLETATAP
The depositor's hits bear a star.

SMILES | CYP2C9 act | CYP2C19 act | CYP2C19 inh | CYP2C9 inh | PLAP act
Cc1ccc(-c2nc3ccccc3s2)cc1S(=O)(=O)N1CCCC1 | 0.1 | 0.3 | 69* | 93* | 1.6
CCOc1cc(S(=O)(=O)N(CC)CC)ccc1Br | 1.3 | 0.1 | 95* | -28 | 1
CC1(c2ccccc2)CC(C)(C)N(C(=O)C2CCCO2)c2ccccc21 (stereo unspecified) | 0.3 | 0.2 | 77* | 66* | 1.7
CC(C)CC(=O)Nc1ccc2oc(-c3ccncc3)nc2c1 | 0.3 | 0.5 | 52* | 69* | 1.1
Cc1ccc(S(=O)(=O)N2CCC(C(=O)Nc3ccc4c(c3)OCO4)CC2)cc1 | 1.1 | 0.9 | 9 | -10 | 0.8
Cc1cc(NC(=O)Cn2nc3c(cc2=O)CCCC3)ccc1Br | 0.6 | 0.1 | 88* | 39 | 1.3
Cc1ccc(C(C)NC(=O)/C(C#N)=C\c2c(C)[nH]c3ccccc23)cc1 (stereo unspecified) | 2.1* | 0.6 | 45 | -108 | 0.8
CCc1ccc2c(CN(CC)Cc3nc4ccccc4c(=O)[nH]3)cc(=O)oc2c1 | 0.6 | 0.5 | 48 | 40 | 1.4
COc1ccc(CN2C(=O)c3cccnc3C2Nc2ccc(OC)c(Cl)c2)cc1 (stereo unspecified) | 0.9 | 0.6 | 38 | 13 | 1.1
CCOc1cc(C(=O)NCc2ccncc2)cc(OCC)c1OCC | 0.1 | 0.2 | 84* | 92* | 1.6
CN(C)CCCN(C(=O)c1cccs1)c1nc(-c2ccccc2)cs1 | 0.3 | 0.1 | 92* | 74* | 1.6
N#CC1=C(N)NC(SCC(=O)c2ccc(Cl)cc2)=C(C#N)C12CCCC2 | 0 | 0 | 100* | 97* | 1.1
O=C(Nc1cnc2sc3c(n2c1=O)CCCC3)c1ccc(F)cc1 | 0.8 | 0.9 | 10 | 16 | 1.1
CCc1c(C)n2nc(C)cc2[nH]c1=O | 1.3 | 1.2 | -21 | -33 | 1.2
CCOC(=O)c1ccc(NC(=O)Oc2ccccc2)cc1 | 0.9 | 0.8 | 20 | 10 | 0.9
CCCC(=O)Nc1ccc(Cl)c(NC(=O)CC)c1 | 1 | 1 | -3 | 4 | 0.9
COc1ccc(CNC(=O)Cc2csc(Nc3nc(=S)[nH]c4ccccc34)n2)cc1 | 0.1 | 0.3 | 66* | 86* | 1.6
N#C/C(=C(/O)c1ccco1)c1nc2ccccc2s1 | 0.6 | 0.9 | 7 | 37 | 1
CCOc1ccc(CCNC(=O)C2CCCN(c3nn4c(=O)cc(C)nc4s3)C2)cc1 (stereo unspecified) | 0.4 | 0.8 | 22 | 63* | 1.5
CSc1cc(-c2ccccc2)n(Cc2ccc(Cl)cc2Cl)c(=O)c1C#N | 0.5 | 0.8 | 15 | 51* | 0.7
CCCCC(CC)CNC(=O)CN(C)S(=O)(=O)c1cccc2nsnc12 (stereo unspecified) | 0.7 | 0.8 | 23 | 26 | 1
CCCCCCCNC(=O)COc1ccc2c(c1)C(=O)CC(C)(C)O2 | 0 | 0.1 | 88* | 96* | 1.4
CCC1(C(=O)OC)NC(c2ccccc2OC)C2C(=O)N(C)C(=O)C21 (stereo unspecified) | 1.2 | 1.2 | -22 | -23 | 1
Cc1ccc(NCC(=O)N/N=C/c2cc3ccccc3nc2Cl)cc1 | 0.5 | 0.7 | 30 | 54* | 1.2
NC(=O)CSc1nnc(-c2cc3ccccc3o2)n1Cc1ccccc1 | 0.9 | 1 | 2 | 11 | 0.8
SMILES | CYP2C9 act | CYP2C19 act | CYP2C19 inh | CYP2C9 inh | PLAP act
COc1cc(Cl)c(S(=O)(=O)NCc2cccnc2)cc1Cl | 0.9 | 0.1 | 85* | 11 | 0.9
C=CCn1c(SCC(=O)N2CCOCC2)nc(O)c(Cc2ccccc2)c1=O | 0.9 | 0.9 | 11 | 8 | 1.2
O=S(=O)(N/N=C\c1c(F)cccc1Cl)c1ccc(Cl)cc1 | 0.4 | 0.2 | 81* | 64* | 0.9
O=C(COC(=O)CNS(=O)(=O)c1ccccc1)Nc1ccc(Cl)cn1 | 1 | 1 | 4 | -2 | 0.9
COC(=O)c1cc(COc2ccc3oc(C)c(C(=O)OC)c3c2)c(C)o1 | 0.6 | 0.9 | 14 | 40 | 1.8
CCc1ccc(-c2nc(CN3CCC(C(=O)NCCc4ccc(OC)c(OC)c4)CC3)c(C)o2)cc1 | 0.6 | 0.8 | 19 | 38 | 2.4*
CCOC(=O)CCSc1nc2c(c(C(F)(F)F)c1C#N)CCC2 | 0.3 | 0.2 | 78* | 67* | 1.5
Cc1c(C(=O)N2CCN(c3ccccc3F)CC2)sc2ncn(CC(=O)N3CCOCC3)c(=O)c12 | 0.9 | 1 | 3 | 11 | 1.5
CCOC(=O)C(C)n1cnc2c(nnn2Cc2ccc(C)cc2)c1=O (stereo unspecified) | 2.9* | 0.5 | 53* | -191 | 1.2
O=C1C2Sc3[nH]c(=O)sc3C(c3ccccc3)C2C(=O)N1c1ccc(Cl)cc1 (stereo unspecified) | 0.5 | 0.3 | 67* | 52* | 0.8
COc1cc(C)nc(NCc2ccccc2)n1 | 0.6 | 0.4 | 61* | 44 | 1
COc1cccc(N2CCN(c3ccc(S(=O)(=O)N4CCCC4)cc3)CC2)c1 | 1 | 0.6 | 41 | 1 | 1
CCOC(=O)c1c(C)n(C)c2c(C)cc(O)c(OC(C)=O)c12 | 1.3 | 1.1 | -12 | -32 | 1
Cc1ccc(S(=O)(=O)/N=C(/NC(=S)Nc2ccccc2)c2ccccc2)cc1 | 0.6 | 0.8 | 25 | 44 | 0.9
COCc1ccccc1Cn1cnc2c1c(=O)n(C)c(=O)n2C | 0.9 | 0.7 | 30 | 6 | 1.2
COCCCN1C(=O)c2[nH]nc(-c3ccccc3O)c2C1c1cccc(Cl)c1 (stereo unspecified) | 0.6 | 0.6 | 40 | 35 | 1.5
COc1ccc(CNC(=O)C(CCSC)NC(=O)c2ccco2)cc1 (stereo unspecified) | 0.5 | 0.4 | 60* | 48 | 1
O=C(NCC1CCCO1)c1cccc(-n2cnnn2)c1 (stereo unspecified) | 1.2 | 1.1 | -15 | -20 | 0.8
OC(CCCCN1CCCCC1)c1ccccc1 (stereo unspecified) | 1 | 1 | -4 | -4 | 0.9
CCN(CC(=O)NC1CCCCCC1)S(=O)(=O)c1ccccc1 | 0.8 | 0.7 | 28 | 21 | 0.9
COCCNS(=O)(=O)c1ccc2c(c1)n(C)c(=O)n2C | 0.9 | 0.9 | 6 | 10 | 1.1
